The values that follow come from PubChem BioAssay (EPA / NIEHS).

The structures appear in SMILES notation. “And” between values parts separate entries of the source, which are not always exact repeats. Identical values can stand only once. Where a structure was tested more than once in an assay, its records may differ in their call. The source made the active and inactive calls. How the source made its calls: active means hit-call score of the fitted dose curve at least 0.9, where 1 is the maximum; inactive means score below 0.9.

Read-out in experiment [1]: Matrix Metallopeptidase 1 (MMP1), MMP1 (gene 4312)
In words: BSK_BE3C_MMP1: BioMAP Diversity Plus: BE3C Assay for Matrix Metallopeptidase 1 (MMP1) Biomarker Activity (AID 2283024). As to conditions: primary human bronchial epithelial cells; actives raise or lower the signal. An outline of the steps:
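Dose cells, wait 24 h, run MMP1 ELISA; cells are human bronchial epithelial primaries. Both increases and decreases relative to DMSO counted.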

Experiment [2] is described as follows: BSK_3C_Vis: BioMAP Diversity Plus: 3C Assay for Morphology Visualization (AID 2283025).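 Further: fitted both ways so gain or loss versus DMSO counts.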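 On AC50: light microscopy image of cell morphology used as background control.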 As to conditions: primary human endothelial cells (HUVEC). An outline of the steps:
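Endothelial cells from human umbilical vein were treated with test chemicals for 24 h and inspected by light microscopy for changes in cell conformation.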

Read-out in experiment [3]: Pselectin, SELP (gene 6403)
The experiment can be described thus: BSK_4H_Pselectin: BioMAP Diversity Plus: 4H Assay for Pselectin Biomarker Activity (AID 2283026). To be noted: primary human endothelial cells (HUVEC); actives raise or lower the signal. An outline of the steps: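 Human vascular endothelium from umbilical vein; P-selectin measured by ELISA at 24 h post-dose, with cytotoxicity checked by sulforhodamine B total-protein staining in parallel cultures (0.1% SRB after 10% TCA fixation, read at 560 nm).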

Experiment [4] in a line: BSK_4H_SRB: Viability Assessment in the BioMAP Diversity Plus: 4H Assay (AID 2283027).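 Further: cells exposed to compound for 24 h before staining.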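 On AC50: curves fitted both ways versus DMSO so AC50 may be loss or gain.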 As to conditions: primary human endothelial cells (HUVEC). An outline of the steps:
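Absorbance at 560 nm of SRB-stained total protein served as the viability read-out in confluent primary human umbilical vein endothelium 24 h after chemical treatment. Curves were fitted bidirectionally against DMSO as negative control.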

A short description of experiment [5]: BSK_BE3C_SRB: Viability Assessment in the BioMAP Diversity Plus: BE3C Assay (AID 2283028).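 On AC50: fitted both ways so AC50 may mark signal gain or loss versus DMSO.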 As to conditions: primary human bronchial epithelial cells. The essentials:
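Cells (human bronchial epithelial, primary) are treated with chemicals, and after 24 h the parallel cultures are fixed in 10% TCA. These are then stained with 0.1% SRB and read at 560 nm. Gain or loss of signal is fitted relative to DMSO.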

Read-out in experiment [6]: Thrombomodulin, THBD (gene 7056)
In words: BSK_3C_Thrombomodulin: BioMAP Diversity Plus: 3C Assay for Thrombomodulin Biomarker Activity (AID 2283029). As to conditions: primary human endothelial cells (HUVEC); actives raise or lower the signal. An outline of the steps: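 Thrombomodulin ELISA, human primary HUVEC, 24 h post-dose; data fitted in both directions relative to DMSO.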

Read-out in experiment [7]: Urokinase-type plasminogen activator receptor (uPAR), PLAUR (gene 5329)
The experiment can be described thus: BSK_4H_uPAR: BioMAP Diversity Plus: 4H Assay for Urokinase-type plasminogen activator receptor (uPAR) Biomarker Activity (AID 2283030). To be noted: primary human endothelial cells (HUVEC); actives raise or lower the signal. An outline of the steps:
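Cell-surface uPAR ELISA signal, measured 24 h after dosing human umbilical vein endothelial cells, was analyzed with bidirectional fitting relative to DMSO. Parallel SRB staining of total protein tracked overt cytotoxicity.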

Read-out in experiment [8]: Vascular endothelial growth factor receptor 2 (Homo sapiens) (UniProt P35968)
In words: BSK_4H_VEGFRII: BioMAP Diversity Plus: 4H Assay for Vascular endothelial growth factor receptor 2 (VEGFR2) Biomarker Activity (AID 2283031). As to conditions: primary human endothelial cells (HUVEC); actives raise or lower the signal. An outline of the steps: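 ELISA read-out of VEGFRII in primary human umbilical vein endothelium, taken 24 h after chemical treatment. Responses are expressed relative to DMSO, with bidirectional fitting.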

Read-out in experiment [9]: Human Leukocyte Antigen - DR isotype (HLADR), HLA-DRA (gene 3122)
In words: BSK_BE3C_HLADR: BioMAP Diversity Plus: BE3C Assay for Human Leukocyte Antigen - DR isotype (HLADR) Biomarker Activity (AID 2283032). As to conditions: primary human bronchial epithelial cells; actives raise or lower the signal. An outline of the steps:
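Signal came from an ELISA for HLA-DR in human bronchial epithelial primary cells harvested 24 h after treatment; gain- and loss-of-signal fitting used DMSO controls as reference.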

Read-out in experiment [10]: Vascular cell adhesion molecule 1 (VCAM1), VCAM1 (gene 7412)
The experiment can be described thus: BSK_4H_VCAM1: BioMAP Diversity Plus: 4H Assay for Vascular cell adhesion molecule 1 (VCAM1) Biomarker Activity (AID 2283033).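 On outcome: cell-surface VCAM-1 protein measured by ELISA.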 As to conditions: primary human endothelial cells (HUVEC); actives raise or lower the signal. An outline of the steps: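 Endpoint derived from bidirectional fitting against DMSO controls of VCAM-1 ELISA signal in umbilical vein endothelial cells sampled at 24 h following treatment.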

Read-out in experiment [11]: Interferon-gamma inducible Protein 10 (IP10), CXCL10 (gene 3627)
The experiment can be described thus: BSK_BE3C_IP10: BioMAP Diversity Plus: BE3C Assay for Interferon-gamma inducible Protein 10 (IP10) Biomarker Activity (AID 2283034). To be noted: primary human bronchial epithelial cells; actives raise or lower the signal. The essentials: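 Using primary human bronchial epithelial cultures, the assay captures IP-10 by ELISA one day (24 h) after exposure. Parallel SRB staining of total protein flags overt cytotoxicity. Fits run bidirectionally relative to DMSO.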

Read-out in experiment [12]: Monokine induced gamma interferon (MIG), CXCL9 (gene 4283)
In words: BSK_BE3C_MIG: BioMAP Diversity Plus: BE3C Assay for Monokine induced gamma interferon (MIG) Biomarker Activity (AID 2283035).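 On outcome: MIG protein measured by ELISA in BE3C cultures after 24 h of dosing.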 To be noted: primary human bronchial epithelial cells; actives raise or lower the signal. The essentials: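 MIG level was determined by ELISA after 24 h chemical treatment of primary human bronchial epithelial cells. Values were fitted bidirectionally with DMSO as the negative control and activity baseline.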

Read-out in experiment [13]: Transforming growth factor beta 1 (TGFb1), TGFB1 (gene 7040)
The experiment can be described thus: BSK_BE3C_TGFb1: BioMAP Diversity Plus: BE3C Assay for Transforming growth factor beta 1 (TGFb1) Biomarker Activity (AID 2283036;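 on outcome: TGF-b1 protein level measured by ELISA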). As to conditions: primary human bronchial epithelial cells; actives raise or lower the signal. An outline of the steps: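 In this human primary bronchial epithelial system, an ELISA quantified TGF-b1 one day after dosing. Endpoint changes in either direction were fitted relative to DMSO.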

Read-out in experiment [14]: Plasminogen activator inhibitor-1 (PAI1), SERPINE1 (gene 5054)
In words: BSK_BE3C_PAI1: BioMAP Diversity Plus: BE3C Assay for Plasminogen activator inhibitor-1 (PAI1) Biomarker Activity (AID 2283037). To be noted: primary human bronchial epithelial cells; actives raise or lower the signal. An outline of the steps:
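PAI-1 biomarker levels in treated human bronchial epithelial cells are determined by ELISA at 24 h. Both increases and decreases relative to DMSO are fitted.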

Read-out in experiment [15]: urokinase plasminogen activator (uPA), PLAU (gene 5328)
In words: BSK_BE3C_uPA: BioMAP Diversity Plus: BE3C Assay for urokinase plasminogen activator (uPA) Biomarker Activity (AID 2283038).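 On outcome: uPA protein level quantified by ELISA in cell cultures; uPA read one day after compound addition.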 To be noted: primary human bronchial epithelial cells; actives raise or lower the signal. The essentials: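 Bronchial epithelial cells (human, primary); chemical 24 h; uPA by ELISA; bidirectional fit vs DMSO. SRB (0.1%, after 10% TCA fixation, 560 nm) in parallel cultures for cytotoxicity.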

Read-out in experiment [16]: Urokinase-type plasminogen activator receptor (uPAR), PLAUR (gene 5329)
The experiment can be described thus: BSK_BE3C_uPAR: BioMAP Diversity Plus: BE3C Assay for Urokinase-type plasminogen activator receptor (uPAR) Biomarker Activity (AID 2283039).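 On outcome: cells exposed to compound for one day before measurement.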 As to conditions: primary human bronchial epithelial cells; actives raise or lower the signal. An outline of the steps:
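A uPAR ELISA serves as the readout, taken 24 h after treating primary human bronchial epithelial cells. Responses in either direction are fitted against DMSO, which defines baseline activity.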

Read-out in experiment [17]: Interleukin-6 (IL6), IL6 (gene 3569)
The experiment can be described thus: BSK_CASM3C_IL6: BioMAP Diversity Plus: CASM3C Assay for Interleukin-6 (IL6) Biomarker Activity for (AID 2283040). As to conditions: primary human coronary artery smooth muscle cells; actives raise or lower the signal.

Read-out in experiment [18]: Interleukin-8 (IL8), CXCL8 (gene 3576)
The experiment can be described thus: BSK_CASM3C_IL8: BioMAP Diversity Plus: CASM3C Assay for Interleukin-8 (IL8) Biomarker Activity (AID 2283042).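 Further: IL-8 protein level quantified by ELISA.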 To be noted: primary human coronary artery smooth muscle cells; actives raise or lower the signal.

Read-out in experiment [19]: Human Leukocyte Antigen - DR isotype (HLADR), HLA-DRA (gene 3122)
In words: BSK_CASM3C_HLADR: BioMAP Diversity Plus: CASM3C Assay for Human Leukocyte Antigen - DR isotype (HLADR) Biomarker Activity (AID 2283043).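 Further: cell-surface HLA-DR protein level quantified by ELISA.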 To be noted: primary human coronary artery smooth muscle cells; actives raise or lower the signal.

Read-out in experiment [20]: Tissue plasminogen activator (tPA), PLAT (gene 5327)
The experiment can be described thus: BSK_BE3C_tPA: BioMAP Diversity Plus: BE3C Assay for Tissue plasminogen activator (tPA) Biomarker Activity (AID 2283041).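 Further: tPA level quantified by ELISA one day after compound addition.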 As to conditions: primary human bronchial epithelial cells; actives raise or lower the signal. The essentials:
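Bidirectional curve fitting relative to DMSO defined activity, with tPA detected by ELISA in chemically treated human bronchial epithelial primary cells at 24 hours.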

For `CC(C)(C)c1cc(O)ccc1O`, the AC50 in [1] is 8.5 µM (active); in experiment [2], 39 µM (active); in [3], 20 µM (active); in experiment [4] it was 28.1 µM (active); in experiment [6] it was 33.5 µM (active); in experiment [9], 18.3 µM (active). Also, the concentration at half-maximal activity (AC50) is 23.2 µM (active) in [10], 26.9 µM (active) in experiment [11], 14 µM (active) in experiment [14] and 20 µM (active) in [19]. Further, the result in experiment [5], in [7], in experiment [8], in experiment [12], in experiment [13] and in [15] was inactive. The outcome in experiment [16], in experiment [17] and in experiment [18] was inactive.
As to `CCOP(=S)(OCC)Oc1ccc(S(C)=O)cc1` (stereo unspecified), the result in [1], in experiment [2], in [3], in experiment [4], in [5] and in [6] was inactive. Also, the result in experiment [8], in experiment [9], in experiment [10], in [11], in experiment [12] and in [13] was inactive. The outcome in [14], in experiment [15], in experiment [16], in [17], in experiment [20] and in experiment [18] was inactive. Further, the result in experiment [19] was inactive.
With `COP(=S)(OC)Oc1c(Cl)cc(C)cc1Cl`, the result in experiment [1], in experiment [5], in experiment [6], in experiment [7], in [8] and in experiment [9] was inactive. Further, the outcome in [11], in experiment [12], in experiment [13], in experiment [14], in [15] and in [16] was inactive. Also, the outcome in experiment [17] and in experiment [19] was inactive. The AC50 was 37.5 µM (active) in experiment [2]; 33.4 µM (active) in experiment [3]; 20 µM (active) in experiment [4]; 26.9 µM (active) in [10]; 0.213 µM (active) in [18].
For the compound `O=C(O)C(F)(F)C(F)(F)C(F)(F)C(F)(F)C(F)(F)C(F)(F)C(F)(F)C(F)(F)C(F)(F)C(F)(F)F`, the AC50 is 29.3 µM (active) and 5.53 µM (active) and 5.54 µM (active) in experiment [1]; 37.8 µM (active) in experiment [2]; 31 µM (active) in [3]; 31.8 µM (active) in [4]; 25.5 µM (active) and 2.72 µM (active) and 4.77 µM (active) in experiment [5]; 5.29 µM (active) in experiment [6]. Further, the AC50 in [7] was 32.1 µM (active); in experiment [9], 9.29 µM (active) and 4.71 µM (active) and 4.92 µM (active); in [10], 33.2 µM (active); in experiment [11] it was 8.5 µM (active) and 2.27 µM (active) and 2.29 µM (active); in experiment [12], 13.8 µM (active) and 5.09 µM (active) and 5.56 µM (active); in experiment [13] it was 8.28 µM (active). Further, the AC50 in [14] is 12.3 µM (active) and 2.33 µM (active) and 1.73 µM (active); in [15] it was 11.6 µM (active) and 6.21 µM (active) and 5.27 µM (active); in [16], 26 µM (active) and 5.6 µM (active) and 5.59 µM (active); in experiment [19], 19.1 µM (active). The outcome in experiment [3], in experiment [4], in [6], in [7], in experiment [8] and in experiment [10] was inactive. Moreover, the result in [17], in experiment [18] and in [19] was inactive.
With `COC(=O)c1sccc1S(=O)(=O)NC(=O)Nc1nc(C)nc(OC)n1`, the outcome in experiment [1], in experiment [2], in experiment [3], in [4], in experiment [6] and in [7] was inactive. The outcome in [8], in experiment [9], in [10], in experiment [11], in experiment [12] and in experiment [13] was inactive. In addition, the outcome in experiment [14], in experiment [15], in experiment [16], in [17], in experiment [20] and in experiment [18] was inactive. Further, the result in experiment [19] was inactive.
